Experiment [1] deals with Progesterone receptor (Homo sapiens) (UniProt P06401). Nature of the experiment: qHTS assay to identify small molecule agonists of the progesterone receptor (PR) signaling pathway (AID 1346784; calls by dose curve; also: nearly all actives have a fitted effect of over 30% in size). In short, it runs like this:
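Reporter assay, GripTite PR-UAS-bla HEK 293T cells: 16 hr exposure to DMSO-dissolved compounds at 37C, 5% CO2, in steroid-depleted (2% charcoal-stripped FBS) medium; beta-lactamase measured by FRET fluorescence.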

Experiment [2] has the same target. Nature of the experiment: qHTS assay to identify small molecule antagonists of the progesterone receptor (PR) signaling pathway (AID 1346795; active = well fitted inhibition curve with a large enough effect in the signal ratio in the repeat runs, not every such curve was filed as active; the % refers to the signal ratio). The method, boiled down: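 Stimulus R5020 at 1 nM final; cells HEK293T PR-UAS-bla; medium with 2% charcoal-stripped FBS; compound exposure 16 hr at 37C, 5% CO2; detection by FRET beta-lactamase substrate, 2 hr, room temperature.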

The nature of experiment [3]: qHTS assay to identify small molecule antagonists of the progesterone receptor (PR) signaling pathway - cell viability counter screen (AID 1346798). Also: series mostly up to about 92 µM; nearly all actives have a fitted effect of over 50% in size. The method, boiled down:
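In the same plates used for the beta-lactamase readout, cell viability of compound- and R5020-treated PR-UAS-bla HEK293T cells (16 hr, 37C) was assessed by CellTiter-Glo luminescence.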

Experiment [4] is described as follows: qHTS assay to identify small molecule agonists of the progesterone receptor (PR) signaling pathway - cell viability counter screen (AID 1346799; calls by dose curve; also: nearly all actives have a fitted effect of over 45% in size). In short, it runs like this: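 Multiplexed viability read: CellTiter-Glo luminescence, 30 min RT, following LiveBLAzer FRET measurement on PR-UAS-bla HEK293T cells exposed to compounds 16 hr.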
The nature of experiment [5]: qHTS assay to identify small molecule antagonists of the TGF-beta/Smad signaling pathway - cell viability counter screen (AID 1346824). Also: nearly all actives have a fitted effect of over 50% in size. The method, boiled down: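 SBE-bla HEK 293T cells were plated overnight at 37 C, then given compounds in DMSO plus TGF-beta1 (added as 0.25 ng/mL solution) for 5 hr. After the bla read, CellTiter-Glo was added to the same wells and luminescence read after 30 min at room temperature.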

Experiment [6] can be described thus: qHTS assay to identify small molecule agonists of the TGF-beta/Smad signaling pathway - cell viability counter screen (AID 1346829). Also: top concentration of the series differs between compounds; nearly all actives have a fitted effect of over 45% in size. In short, it runs like this: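 In parallel with the Smad reporter read, viability of HEK 293T cells stably carrying SBE-bla is quantified by ATP luminescence following 5 hr compound treatment.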
Experiment [7] is described as follows: qHTS assay to identify small molecule agonists of the TGF-beta/Smad signaling pathway (AID 1346859; active = well fitted activation curve with a large enough effect in the signal ratio in the repeat runs, not every such curve was filed as active; the % refers to the signal ratio; also: series mostly up to about 77 µM). In short, it runs like this: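 Screening used HEK 293T SBE-bla cells at 4,000/well. Test agents: 5 hr, 37 C. Detection: FRET substrate, 2 hr RT, then excitation 405 nm with emissions at 460 and 530 nm.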
Experiment [8] deals with Thyrotropin-releasing hormone receptor (Homo sapiens) (UniProt P34981). As to the kind of experiment: qHTS assay to identify small molecule antagonists of the thyrotropin-releasing hormone receptor (TRHR) signaling pathway (AID 1346877; active = well fitted inhibition curve with a large enough effect in the repeat runs, not every such curve was filed as active; also: series mostly up to about 51 µM). The method, boiled down: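 Overnight-plated (18 h, 37 °C) HEK293 cells expressing TRHR were dye-loaded 2 h, treated with compound, then stimulated with TRH at 1 nM final. Fluorescence intensity was captured every second for 3 min.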

Experiment [9] has the same target. As to the kind of experiment: qHTS assay to identify small molecule agonists of the thyrotropin-releasing hormone receptor (TRHR) signaling pathway (AID 1346891; calls by dose curve; also: series mostly up to about 58 µM). The method, boiled down:
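Readout was intracellular calcium fluorescence in TRHR-Hek293 cells. Cells were incubated 18 h, dye-loaded 2 h at 37 °C, and treated with compound in agonist mode.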

Experiment [10] can be described thus: Human pregnane X receptor (PXR) small molecule agonists, qHTS cell viability counter screen (AID 1346977). Also: nearly all actives have a fitted effect of over 50% in size. In short, it runs like this: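 In each well, the PXR reporter HepG2 line was checked for viability: CellTiter-Fluor reagent added 23hr post-dosing, fluorescence read after 1hr incubation at 37C.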
Experiment [11] can be described thus: Caspase-3/7 induction in CHO-K1 cells by small molecules, qHTS cell viability counter screen (AID 1346979). Also: nearly all actives have a fitted effect of over 35% in size. In short, it runs like this: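 Following a 5hr settling period, CHO-K1 cells at 1,500 per well received DMSO-dissolved compounds. Cell viability was quantified 16hr later by CellTiter-Fluor fluorescence, measured after 1hr with reagent at 37C.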
A short description of experiment [12]: Caspase-3/7 induction in CHO-K1 cells by small molecules, qHTS assay (AID 1346980). Also: nearly all actives have a fitted effect of over 15% in size. The method, boiled down:
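Wild-type cells were seeded at 1,500 per well and settled 5 hr at 37 C, 5% CO2, then exposed to DMSO-dissolved compounds for 17 hr. Caspase-Glo 3/7 reagent was added, and luminescence was read after 30min at room temperature.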

Experiment [13] can be described thus: Caspase-3/7 induction in HepG2 cells by small molecules, qHTS cell viability counter screen (AID 1346981). Also: series mostly up to about 92 µM; nearly all actives have a fitted effect of over 30% in size. The method, boiled down:
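Treatment of HepG2 cells with DMSO-delivered compounds ran 16 hr at 37 C following a 5-hr pre-incubation of 2,000 cells/well. CellTiter-Fluor fluorescence, read after 1 hr, served as the viability measure in a qHTS format.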

The target in experiment [14] is Nuclear receptor subfamily 1 group I member 2 (Homo sapiens) (UniProt O75469). As to the kind of experiment: Human pregnane X receptor (PXR) small molecule agonists, qHTS assay (AID 1346982). Also: nearly all actives have a fitted effect of over 35% in size. The method, boiled down: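 Stable HepG2 line reporting PXR-mediated CYP3A4 expression via luciferase. Treatment: 24 hr with compounds in DMSO at 37 C. Detection: ONE-Glo luminescence.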

Experiment [15] concerns the target Cytochrome P450 2D6 (Homo sapiens) (UniProt P10635). As to the kind of experiment: Cytochrome P450 Family 2 Subfamily D Member 6 (CYP2D6) small molecule antagonists: luciferase reporter qHTS assay (AID 1671196). Also: nearly all actives have a fitted effect of over 50% in size. Also: potency is read from the fitted curve at half-maximal effect. The method, boiled down: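 Chemicals tested for interference with CYP2D6 activity; proluciferin substrate, NADPH regeneration, 1 h at room temperature, luminescent detection.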

Experiment [16] addresses Cytochrome P450 2C19 (Homo sapiens) (UniProt P33261). Nature of the experiment: Cytochrome P450 Family 2 Subfamily C Member 19 (CYP2C19) small molecule antagonists: luciferase reporter qHTS assay (AID 1671197). Also: nearly all actives have a fitted effect of over 65% in size. Also: potency is read from the fitted curve at half-maximal effect. The method, boiled down: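 Compounds were tested on CYP2C19 activity via proluciferin conversion to luciferin. The 37C, 1 h reaction followed NADPH addition; detection reagent stopped it.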

Experiment [17] is described as follows: Caspase-3/7 induction in HepG2 cells by small molecules, qHTS assay (AID 1346978). Also: nearly all actives have a fitted effect of over 15% in size. The method, boiled down: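 Wild-type HepG2 cells (2,000/well) were settled 5 h at 37 C, 5% CO2, then exposed to compounds in DMSO for 17 h. Caspase-3/7 activity was read by luminescence 30 min after adding Caspase-Glo 3/7 reagent at room temperature.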
For experiment [18], the target named is Nuclear receptor subfamily 1 group I member 2 (Rattus norvegicus) (UniProt Q9R1A7). As to the kind of experiment: Rat pregnane X receptor (rPXR) activation by small molecules, qHTS assay (AID 1346983). Also: nearly all actives have a fitted effect of over 20% in size. The conditions noted are these: rPXR luciferase reporter cells, One-Glo luminescence, 24 h; stronger effect = higher value. In short, it runs like this: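 Cell-based rPXR luciferase reporter assay, 2,000 cells per well, rested 5hr at 37 C before compound addition in DMSO, then 24 hr at 37 C. One-Glo reagent was added and luminescence read after 30 min at room temperature.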

In experiment [19] the target is Nuclear receptor subfamily 1 group I member 2 (Homo sapiens) (UniProt O75469). As to the kind of experiment: CYP3A4 induction through human pregnane X receptor (PXR) by small molecules, qHTS assay (AID 1346984). Also: nearly all actives have a fitted effect of over 40% in size. In short, it runs like this: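 After 24 h at 37C with compound, DPX-2 cells (HepG2, co-transfected PXR response element and CYP3A4 promoter-luciferase) got 3uM final P450-Glo Luciferin-IPA for 3 h; One-Glo luminescence followed.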

For experiment [20] the target is unchanged. Nature of the experiment: Human pregnane X receptor (PXR) activation by small molecules, qHTS assay (AID 1346985). Also: nearly all actives have a fitted effect of over 40% in size. In short, it runs like this: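 DPX-2 cells (HepG2 co-transfected with a PXR response element and a CYP3A4-promoter luciferase construct) were seeded at 2,000 per well, rested 5 hr at 37C, then exposed to DMSO-dissolved compounds for 24 hr. Activation was read as luciferase luminescence.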

Molecules are shown by their SMILES. Unmarked numbers belong to inactive results. Inconclusive results are not listed. The source made the active and inactive calls. Unless noted, calls follow the shape of the dose curve; as a rule, active = well fitted curve in the direction sought with a large enough effect in the repeat runs; inconclusive = weak or mixed curves; inactive = no such curve, though single readings can be large; an effect the other way counts as inactive or inconclusive.
% is scaled to controls: 0 for no effect and ±100 for the full control effect.

Chain of Cytochrome P450 2C19 (Homo sapiens) (P33261 whole entry, looked up): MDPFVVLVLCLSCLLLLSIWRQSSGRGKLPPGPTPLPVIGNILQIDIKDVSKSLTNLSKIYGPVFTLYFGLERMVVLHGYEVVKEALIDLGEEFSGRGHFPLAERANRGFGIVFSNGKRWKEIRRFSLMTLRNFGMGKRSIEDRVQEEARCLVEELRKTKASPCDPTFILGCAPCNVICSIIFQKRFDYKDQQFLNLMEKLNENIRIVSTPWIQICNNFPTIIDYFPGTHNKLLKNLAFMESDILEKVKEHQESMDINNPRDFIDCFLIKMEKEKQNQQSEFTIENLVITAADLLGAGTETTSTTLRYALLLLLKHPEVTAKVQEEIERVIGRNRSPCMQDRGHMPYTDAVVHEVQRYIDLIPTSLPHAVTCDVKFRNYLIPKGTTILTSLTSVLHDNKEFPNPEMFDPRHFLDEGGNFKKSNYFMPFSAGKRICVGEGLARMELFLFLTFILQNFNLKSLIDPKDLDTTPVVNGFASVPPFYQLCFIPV
Chain of Nuclear receptor subfamily 1 group I member 2 (Homo sapiens) (O75469 whole entry, looked up): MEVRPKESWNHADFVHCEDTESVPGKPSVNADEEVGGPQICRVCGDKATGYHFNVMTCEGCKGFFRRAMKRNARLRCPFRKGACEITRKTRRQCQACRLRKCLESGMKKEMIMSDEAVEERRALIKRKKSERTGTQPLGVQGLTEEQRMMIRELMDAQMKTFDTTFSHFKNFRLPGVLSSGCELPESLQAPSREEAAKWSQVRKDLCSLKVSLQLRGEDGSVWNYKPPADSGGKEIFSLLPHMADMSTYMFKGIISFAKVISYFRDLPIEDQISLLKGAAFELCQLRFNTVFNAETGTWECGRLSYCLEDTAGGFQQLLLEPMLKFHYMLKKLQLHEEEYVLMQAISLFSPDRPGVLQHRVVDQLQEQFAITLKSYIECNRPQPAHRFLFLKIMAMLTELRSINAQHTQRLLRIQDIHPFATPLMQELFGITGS
Chain of Cytochrome P450 2D6 (Homo sapiens) (P10635 whole entry, looked up): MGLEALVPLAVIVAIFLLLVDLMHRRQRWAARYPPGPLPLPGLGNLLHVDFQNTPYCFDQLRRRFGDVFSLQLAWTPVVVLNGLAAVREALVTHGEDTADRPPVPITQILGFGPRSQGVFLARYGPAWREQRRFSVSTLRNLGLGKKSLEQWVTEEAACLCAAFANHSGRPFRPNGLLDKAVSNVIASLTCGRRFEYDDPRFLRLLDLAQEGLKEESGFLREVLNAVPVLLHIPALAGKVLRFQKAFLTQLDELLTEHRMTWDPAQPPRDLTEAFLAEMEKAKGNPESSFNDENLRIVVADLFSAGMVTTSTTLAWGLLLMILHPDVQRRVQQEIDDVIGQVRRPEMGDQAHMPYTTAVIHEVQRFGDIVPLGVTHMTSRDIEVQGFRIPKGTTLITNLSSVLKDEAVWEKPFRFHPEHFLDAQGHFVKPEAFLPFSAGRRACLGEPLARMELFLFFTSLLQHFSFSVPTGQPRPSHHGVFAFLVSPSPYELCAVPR
Chain of Thyrotropin-releasing hormone receptor (Homo sapiens) (P34981 whole entry, looked up): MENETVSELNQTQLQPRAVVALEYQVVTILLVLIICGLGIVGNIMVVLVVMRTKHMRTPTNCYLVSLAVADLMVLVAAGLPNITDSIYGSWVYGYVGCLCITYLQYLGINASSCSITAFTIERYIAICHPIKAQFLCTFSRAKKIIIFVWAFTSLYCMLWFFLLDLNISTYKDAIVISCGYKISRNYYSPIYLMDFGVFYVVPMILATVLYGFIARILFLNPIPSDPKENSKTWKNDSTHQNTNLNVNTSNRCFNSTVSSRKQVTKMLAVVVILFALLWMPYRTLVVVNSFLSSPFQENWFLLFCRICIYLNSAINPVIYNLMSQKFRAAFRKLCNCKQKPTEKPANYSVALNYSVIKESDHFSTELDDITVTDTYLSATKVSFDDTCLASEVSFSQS
Chain of Progesterone receptor (Homo sapiens) (P06401 whole entry, looked up): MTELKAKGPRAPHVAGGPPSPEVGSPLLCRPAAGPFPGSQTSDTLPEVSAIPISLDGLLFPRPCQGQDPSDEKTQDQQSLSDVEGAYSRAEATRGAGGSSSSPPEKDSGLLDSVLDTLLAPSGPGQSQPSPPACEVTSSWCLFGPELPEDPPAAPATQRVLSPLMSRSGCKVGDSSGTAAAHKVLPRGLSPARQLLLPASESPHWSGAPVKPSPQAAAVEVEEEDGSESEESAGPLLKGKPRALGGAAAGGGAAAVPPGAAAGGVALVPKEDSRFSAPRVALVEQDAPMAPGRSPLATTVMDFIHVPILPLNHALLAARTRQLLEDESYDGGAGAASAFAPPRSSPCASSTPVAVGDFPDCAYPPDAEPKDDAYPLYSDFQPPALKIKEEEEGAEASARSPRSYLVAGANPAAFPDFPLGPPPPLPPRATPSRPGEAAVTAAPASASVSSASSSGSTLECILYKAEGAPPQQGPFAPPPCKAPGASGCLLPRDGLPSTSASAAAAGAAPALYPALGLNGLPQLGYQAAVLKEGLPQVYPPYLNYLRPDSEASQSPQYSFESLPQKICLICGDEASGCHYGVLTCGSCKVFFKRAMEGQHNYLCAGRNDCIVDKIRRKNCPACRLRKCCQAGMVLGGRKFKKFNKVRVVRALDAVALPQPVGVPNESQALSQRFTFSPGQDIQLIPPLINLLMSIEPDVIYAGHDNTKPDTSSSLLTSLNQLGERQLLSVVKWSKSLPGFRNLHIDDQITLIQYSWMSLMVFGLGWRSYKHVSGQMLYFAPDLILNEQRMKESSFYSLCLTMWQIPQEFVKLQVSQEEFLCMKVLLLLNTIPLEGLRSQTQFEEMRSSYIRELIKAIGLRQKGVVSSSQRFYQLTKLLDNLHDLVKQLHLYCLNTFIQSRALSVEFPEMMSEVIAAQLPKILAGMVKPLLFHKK
Chain of Nuclear receptor subfamily 1 group I member 2 (Rattus norvegicus) (Q9R1A7 whole entry, looked up): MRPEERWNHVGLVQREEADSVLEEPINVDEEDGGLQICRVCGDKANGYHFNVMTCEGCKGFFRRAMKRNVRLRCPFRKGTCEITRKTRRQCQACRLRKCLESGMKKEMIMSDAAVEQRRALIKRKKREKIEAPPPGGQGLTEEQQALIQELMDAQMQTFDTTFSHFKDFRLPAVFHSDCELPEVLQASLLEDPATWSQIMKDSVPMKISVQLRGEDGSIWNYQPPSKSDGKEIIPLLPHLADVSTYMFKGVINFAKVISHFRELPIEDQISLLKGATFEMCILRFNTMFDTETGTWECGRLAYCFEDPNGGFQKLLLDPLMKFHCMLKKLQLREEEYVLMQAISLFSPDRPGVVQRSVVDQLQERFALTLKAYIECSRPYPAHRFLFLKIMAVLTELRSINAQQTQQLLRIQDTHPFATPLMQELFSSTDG

For the compound `CNS(=O)(=O)CCc1ccc2[nH]cc(C3CCN(C)CC3)c2c1`, the Potency result in [1], in experiment [2], in [3], in experiment [4], in experiment [10] and in experiment [11] was “inactive” each time. In addition, the Potency result in [13], in experiment [14] and in experiment [16] was “inactive” in each case. Moreover, the compound was classed as inactive in experiment [5], in experiment [6], in experiment [7], in experiment [8], in [9] and in experiment [12]. Also, the Potency in experiment [15] is 34.7 µM (active).

Turning to `NCCS`, the Potency entry in experiment [1], in experiment [2], in [3], in experiment [4], in [10] and in experiment [17] was “inactive” each time. In addition, the Potency result in experiment [11], in [13], in [14], in experiment [19], in experiment [20] and in [15] was “inactive” in each case. Further, the Potency result in experiment [16] is “inactive”. Moreover, the outcome in experiment [5], in experiment [6], in experiment [7], in experiment [8], in experiment [9] and in experiment [12] was inactive. In addition, in experiment [18], the max activation is -0.0213%.

As for `CCOC(=O)c1ccc(OC(=O)CCCCCN=C(N)N)cc1`, the Potency result in [1], in [2], in experiment [3], in [4], in experiment [10] and in experiment [17] was “inactive” in each case. Moreover, the Potency result in [11], in experiment [13], in [14], in experiment [19], in [20] and in experiment [16] was “inactive” throughout. Moreover, the result in experiment [5], in experiment [6], in experiment [7], in [8], in experiment [9] and in experiment [12] was inactive. Moreover, the max activation in experiment [18] was 0.318%. In addition, the Potency in [15] is 0.309 µM (active).

On to `O=C(OCC(COC(=O)c1cccnc1)(COC(=O)c1cccnc1)COC(=O)c1cccnc1)c1cccnc1`, for which the Potency entry in [1], in [2], in experiment [3], in experiment [4], in [10] and in experiment [17] was “inactive” in each case. The Potency result in [11], in experiment [13], in experiment [15] and in experiment [16] was “inactive” throughout. For the same compound, the compound was called inactive in experiment [5], in experiment [6], in experiment [7], in experiment [8], in experiment [9] and in experiment [12].

For `CCCCC(CC)COCCO` (centres undefined), the Potency result in [1], in [2], in experiment [3], in experiment [4], in [10] and in experiment [17] was “inactive” each time. The Potency result in experiment [13], in experiment [14], in experiment [15] and in experiment [16] was “inactive” throughout. The outcome in experiment [5], in experiment [6], in experiment [7], in experiment [8], in [9] and in experiment [12] was inactive.

As for `Cc1ccc(C=O)cc1C`, the Potency entry in [1], in experiment [2], in experiment [3], in experiment [4], in experiment [10] and in [17] was “inactive” throughout. For the same compound, the Potency entry in experiment [11], in experiment [13] and in [14] was “inactive” in each case. Further, the compound was classed as inactive in experiment [5], in [6], in [7], in experiment [8], in experiment [9] and in [12].

In the case of `CN(C)c1ccc(C=O)cc1`, the Potency result in experiment [1], in [2], in experiment [3], in experiment [4], in experiment [10] and in experiment [11] was “inactive” throughout. Besides, the Potency entry in experiment [13], in experiment [14] and in experiment [15] was “inactive” throughout. Further, the outcome in experiment [5], in experiment [6], in experiment [7], in experiment [8], in experiment [9] and in experiment [12] was inactive. Also, the Potency in experiment [16] is 79.6 µM (active).

Take `O=C(O)Cc1ccc(Cl)cc1Cl`: the Potency result in [1], in [2], in experiment [3], in experiment [4], in [10] and in experiment [17] was “inactive” throughout. In addition, the Potency result in experiment [11], in experiment [13] and in [16] was “inactive” each time. In addition, the compound was classed as inactive in experiment [5], in experiment [6], in experiment [7], in experiment [8], in experiment [9] and in [12].

These data come from PubChem BioAssay (Tox21).
